This note sets out measurements from PubChem BioAssay (Tox21).

Results filed as inconclusive are left out. Activity calls are given as the source filed them. Calls come from the whole dose curve; as a rule, active = well fitted cell-killing curve with a large enough effect in the repeat runs; inconclusive = weak or mixed curves, or effect the other way; inactive = flat fitted curve, though single readings scatter.
% is set by controls: 0 for no effect and ±100 for the full control effect.

This assay can be described thus: Human pregnane X receptor (PXR) small molecule agonists, qHTS cell viability counter screen (AID 1346977). Note: nearly all actives have a fitted effect of over 50% in size. The note with it: PXR-Luc HepG2 viability, CellTiter-Fluor, 24 h; series mostly up to 92.4 µM; activity change, negative = cytotoxicity: at the top concentration. The source says: U.S. Tox21 Program National Center for Advancing Translational Sciences [NCATS] NIH Chemical Genomics Center [NCGC] U.S. Environmental Protection Agency [EPA] National Institutes of Environmental Health Sciences [NIEHS] National Toxicology Program [NTP] U.S. Food and Drug Administration [FDA] Tox21 Assay Overview: The human pregnane X receptor (hPXR) regulates the expression of several drug metabolizing enzymes and induction of these proteins is a major mechanism for developing drug resistance in cancer. One such key enzyme catalyzing the drug metabolism is cytochrome P450 3A4 (CYP3A4). Changes in CYP3A4 expression affect drug metabolism, thereby reducing the therapeutic efficacy and altering toxicological response to a drug and which finally causes adverse drug interaction. To screen Tox21 libraries for compounds that activate hPXR-mediated CYP3A4 gene expression, PXR-Luc HepG2 cells were used. Also cytotoxicity of the compounds was tested in parallel by measuring the cell viability using CellTiter-Fluor assay system in the same wells.
Tox21 Assay Protocol Summary: PXR-Luc HepG2 cells were dispensed at 2,000 per well in 5uL of assay medium containing 5% charcoal-stripped FBS into white solid bottom 1536-well plates (Corning Life Sciences, Corning, NY) using a Multidrop Combi (Thermo Scientific, Waltham, MA) dispenser. The assay plates were incubated at 37 C and 5% CO2 for 5hr, and then 23nL of compounds dissolved in DMSO and positive control were transferred using a Pintool station (Wako, San Diego, CA). The assay plates were incubated at 37C and 5% CO2 for 24hr. For cytotoxicity read, after 23hr incubation at 37C, 1uL CellTiter-Fluor reagent (Promega Corporation, Madison, WI) was added to each well of the assay plates using Flying Reagent Dispenser (FRD, Aurora Discovery, San Diego, CA). After 1hr incubation at 37C and 5% CO2, the fluorescence signal was quantified using a ViewLux plate reader (PerkinElmer, Shelton, CT).
On the technique in general: In qHTS, concentration-response curves come from the screen itself.
In the case of `O=C(NCN1CCOCC1)c1cnccn1`, the “activity change, negative = cytotoxicity” value was 0.941% [at 42.5 µM] (inactive). In the case of `CCNC(=O)NCc1cccc(Cl)c1`, the “activity change, negative = cytotoxicity” value was 8.35% [at 42.5 µM] (inactive). As to `CC(C)CO`, the “activity change, negative = cytotoxicity” value was 0.574% (inactive). As for `ONc1ccccc1`, the figure is -0.419% (inactive). With `CC1=NN(c2ccc(S(=O)(=O)O)cc2)C(=O)C1` the figure was 5.09% (inactive); with `CCCC(=O)OC/C=C(\C)CCC=C(C)C`, 4.99% (inactive); with `CCCCCCC1(C)CCC(=O)O1` (stereo not given), 6.53% (inactive). With `CO[Si](CCCn1c(=O)n(CCC[Si](OC)(OC)OC)c(=O)n(CCC[Si](OC)(OC)OC)c1=O)(OC)OC` the figure was 5.65% [at 42.5 µM] (inactive); with `Cc1c(N)cccc1Cl`, 1.2% (inactive).

Consider `CC(=O)O[C@H]1C[C@@H]2CC[C@@]1(C)C2(C)C`, for which the “activity change, negative = cytotoxicity” value is -0.227% (inactive).

For the molecule `O/N=C/C=N/O`, the “activity change, negative = cytotoxicity” value was 5.24% (inactive).

On to `CCO`, for which the “activity change, negative = cytotoxicity” value is 1.48% (inactive).

For `CCCC(=O)Nc1ccc(OCC(O)CNC(C)C)c(C(C)=O)c1` (stereo not given), the “activity change, negative = cytotoxicity” value was 11.1% [at 42.5 µM] (inactive). As for `CCC/C=C(\C=O)CC`, the figure is 4.36% (inactive); as for `OC1(c2ccc(Cl)cc2)CCNCC1`, -9.73% [at 42.5 µM] (inactive); as for `O=C(Cl)c1ccccc1[N+](=O)[O-]`, 9.97% (inactive). `Cc1ccc(C(=O)O)cc1[N+](=O)[O-]`: the “activity change, negative = cytotoxicity” value was 16.4% (inactive). As for `N[C@@H](CSCCCO)C(=O)O`, the figure is 9.45% [at 19 µM] (inactive); as for `CC1(C)[C@H]2CC[C@](C)(C2)[C@H]1O`, -0.683% (inactive); as for `O=C(CCCCC(=O)Nc1c(I)cc(I)c(C(=O)O)c1I)Nc1c(I)cc(I)c(C(=O)O)c1I`, 9.47% [at 42.5 µM] (inactive).

For the molecule `CC(N)CCCC(C)(C)O` (stereo not given), the “activity change, negative = cytotoxicity” value is 10.2% [at 42.5 µM] (inactive). With `CN1CCOC(c2ccccc2)c2ccccc2C1` (stereo not given) the figure was -22.6% [at 42.5 µM] (inactive); with `CCOC(=O)CC1(C)OCC(C)O1` (stereo not given), -0.533% (inactive); with `NCCOCCN`, 21.6% (inactive). As for `Cc1cccc(Cl)c1`, the figure is 15% (inactive); as for `CN(C)CCN(C)CCO`, 3.93% (inactive); as for `C=C(C)[C@@H]1CC=C(C)CC1`, 16.7% (inactive). With `CC(C)=CCC[C@@](C)(O)[C@H]1CC=C(C)CC1` the figure was -3% [at 42.5 µM] (inactive).

With `C=CC/C=C/C`, the “activity change, negative = cytotoxicity” value was 3.02% (inactive). Take `CC(=O)C(C)O` (stereo not given): the “activity change, negative = cytotoxicity” value is -2.22% (inactive). For the molecule `CC(=O)O[Si](C)(OC(C)=O)OC(C)=O`, the “activity change, negative = cytotoxicity” value is 4.68% (inactive). With `CCCC(=O)OCCC(C)CCC=C(C)C` (stereo not given) the figure was -0.0708% (inactive). As for `Cc1cc(-c2ccccc2)nnc1NCCN1CCOCC1`, the figure is -0.587% [at 42.5 µM] (inactive); as for `CCCCSCCCC`, -5.86% (inactive). As for `OC[C@@H](O)C(O)[C@@H](O)CO` (stereo not given in full), the figure is 8.33% (inactive); as for `C=CCCCCCCCC`, 2.2% (inactive). For the molecule `O=C(O)CCCCCC(=O)O`, the “activity change, negative = cytotoxicity” value is 1.07% (inactive). As for `CC(=O)O[C@@H]1CC2CCC1(C)C2(C)C` (stereo not given in full), the figure is -3.93% (inactive); as for `C#CCN[C@@H]1CCc2ccccc21`, 12.5% [at 42.5 µM] (inactive). As for `CCO[Si](CC)(OCC)OCC`, the figure is 13.8% (inactive).
